Experiment in all cases: DAPPL (digital affinity profiling via proximity ligation, sequencing); 10 mM Tris-HCl pH 7.5, 50 mM NaCl, 1 mM DTT, 4% glycerol, room temperature, 30 min; GST-TFs on glutathione beads, 16-mer random dsDNA library, 0.1% formaldehyde crosslink after washing; high values mean tight binding
One assay addresses T1, FEV (Homo sapiens, UniProt Q99581 1-238).
T1 sequence: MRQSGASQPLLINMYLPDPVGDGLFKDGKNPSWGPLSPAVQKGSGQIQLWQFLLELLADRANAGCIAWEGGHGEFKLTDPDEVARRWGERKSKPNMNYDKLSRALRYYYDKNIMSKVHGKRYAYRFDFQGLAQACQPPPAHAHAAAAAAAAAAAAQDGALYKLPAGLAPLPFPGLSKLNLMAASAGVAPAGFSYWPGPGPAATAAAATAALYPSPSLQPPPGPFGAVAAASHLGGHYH
To be noted: protein: recombinant; tags: N-terminal GST; dsDNA, one strand shown. In short, it runs like this:
(§1)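 In yeast, human transcription factors were expressed with a GST fusion, then pulled down on glutathione beads and given DNA barcodes. Pooled with a tag-only sample, they were exposed to 200 nmole of a 16-mer random double-stranded DNA library (Tris/NaCl/DTT/glycerol buffer, room temperature, 30 min), washed, crosslinked with 0.1% formaldehyde, proximity-ligated using BsaI/T4 ligase for 1 h at 37 °C, PCR-amplified and read on an Illumina NextSeq500. Each hexamer's frequency of reads for a factor, divided by the matching frequency for the tag-only sample, gives the binding signal.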

In the next assay the target is ETV5 (Homo sapiens, UniProt P41161 1-510). Particulars: protein: recombinant; tags: N-terminal GST; dsDNA, one strand shown. In short, it runs like this:
as §1

The next assay concerns the target HSF1 (Homo sapiens, UniProt Q00613 1-529). Particulars: protein: recombinant; tags: N-terminal GST; chain copies: 3; dsDNA, one strand shown. In short, it runs like this:
as §1

The next assay deals with T2, SPIC (Homo sapiens, UniProt Q8N5J4 1-248).
T2 sequence: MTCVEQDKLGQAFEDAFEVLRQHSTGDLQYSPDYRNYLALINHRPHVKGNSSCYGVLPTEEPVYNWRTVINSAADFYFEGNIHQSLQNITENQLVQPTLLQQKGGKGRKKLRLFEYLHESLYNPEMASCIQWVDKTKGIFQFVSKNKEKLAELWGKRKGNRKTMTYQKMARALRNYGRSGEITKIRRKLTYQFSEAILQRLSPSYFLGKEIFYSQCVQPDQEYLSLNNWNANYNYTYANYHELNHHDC
Particulars: protein: recombinant; tags: N-terminal GST; dsDNA, one strand shown. Summed up: as §1

In a further assay the target is ELF4 (Homo sapiens, UniProt Q99607 1-663). Particulars: protein: recombinant; tags: N-terminal GST; dsDNA, one strand shown. Summed up:
as §1

For the next assay, the target named is T3, ELK4 (Homo sapiens, UniProt P28324-2 1-405).
T3 sequence: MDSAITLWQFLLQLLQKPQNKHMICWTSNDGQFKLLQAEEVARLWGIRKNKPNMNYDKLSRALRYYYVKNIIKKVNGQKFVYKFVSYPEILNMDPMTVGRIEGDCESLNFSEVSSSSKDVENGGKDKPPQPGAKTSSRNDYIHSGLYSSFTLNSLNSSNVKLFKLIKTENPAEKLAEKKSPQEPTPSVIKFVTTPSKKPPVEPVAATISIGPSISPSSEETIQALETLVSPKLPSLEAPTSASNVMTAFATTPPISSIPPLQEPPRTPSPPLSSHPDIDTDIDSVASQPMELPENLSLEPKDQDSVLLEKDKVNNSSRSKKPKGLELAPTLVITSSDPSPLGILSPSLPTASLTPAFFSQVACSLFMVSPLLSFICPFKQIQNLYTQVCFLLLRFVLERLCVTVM
Particulars: protein: recombinant; tags: N-terminal GST; dsDNA, one strand shown. In short, it runs like this: as §1

In another assay the target is T4, ETV2 (Homo sapiens, UniProt O00321 1-342).
T4 sequence: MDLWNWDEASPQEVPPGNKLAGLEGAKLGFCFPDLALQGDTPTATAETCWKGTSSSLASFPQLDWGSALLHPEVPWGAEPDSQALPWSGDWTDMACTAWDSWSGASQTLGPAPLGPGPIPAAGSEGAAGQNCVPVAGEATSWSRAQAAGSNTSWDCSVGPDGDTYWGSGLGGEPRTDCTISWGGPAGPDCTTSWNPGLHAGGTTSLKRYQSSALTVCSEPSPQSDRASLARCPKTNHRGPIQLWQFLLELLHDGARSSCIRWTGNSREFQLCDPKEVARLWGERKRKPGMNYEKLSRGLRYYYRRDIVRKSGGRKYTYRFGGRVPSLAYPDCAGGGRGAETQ
Particulars: protein: recombinant; tags: N-terminal GST; dsDNA, one strand shown. Summed up: as §1

Another assay addresses T5, ELF3 (Homo sapiens, UniProt P78545 1-371).
T5 sequence: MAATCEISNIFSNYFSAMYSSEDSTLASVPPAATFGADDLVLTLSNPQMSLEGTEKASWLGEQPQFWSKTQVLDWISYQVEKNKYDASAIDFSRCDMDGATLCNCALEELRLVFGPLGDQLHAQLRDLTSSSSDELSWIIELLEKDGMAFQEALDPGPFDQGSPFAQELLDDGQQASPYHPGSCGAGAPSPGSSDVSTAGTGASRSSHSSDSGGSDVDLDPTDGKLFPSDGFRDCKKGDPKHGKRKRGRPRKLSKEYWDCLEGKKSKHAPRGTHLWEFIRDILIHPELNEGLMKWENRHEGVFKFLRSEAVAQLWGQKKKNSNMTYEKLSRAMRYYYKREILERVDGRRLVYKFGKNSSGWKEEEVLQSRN
To be noted: protein: recombinant; tags: N-terminal GST; dsDNA, one strand shown. In short, it runs like this: as §1

The next assay concerns the target CRX (Homo sapiens, UniProt O43186 1-299). Particulars: protein: recombinant; tags: N-terminal GST; dsDNA, one strand shown. Summed up: as §1
In the next assay the target is ETV1 (Homo sapiens, UniProt P50549 1-477). Particulars: protein: recombinant; tags: N-terminal GST; dsDNA, one strand shown. In short, it runs like this:
as §1

In a further assay the target is T6, ERF (Homo sapiens, UniProt P50548 1-548).
T6 sequence: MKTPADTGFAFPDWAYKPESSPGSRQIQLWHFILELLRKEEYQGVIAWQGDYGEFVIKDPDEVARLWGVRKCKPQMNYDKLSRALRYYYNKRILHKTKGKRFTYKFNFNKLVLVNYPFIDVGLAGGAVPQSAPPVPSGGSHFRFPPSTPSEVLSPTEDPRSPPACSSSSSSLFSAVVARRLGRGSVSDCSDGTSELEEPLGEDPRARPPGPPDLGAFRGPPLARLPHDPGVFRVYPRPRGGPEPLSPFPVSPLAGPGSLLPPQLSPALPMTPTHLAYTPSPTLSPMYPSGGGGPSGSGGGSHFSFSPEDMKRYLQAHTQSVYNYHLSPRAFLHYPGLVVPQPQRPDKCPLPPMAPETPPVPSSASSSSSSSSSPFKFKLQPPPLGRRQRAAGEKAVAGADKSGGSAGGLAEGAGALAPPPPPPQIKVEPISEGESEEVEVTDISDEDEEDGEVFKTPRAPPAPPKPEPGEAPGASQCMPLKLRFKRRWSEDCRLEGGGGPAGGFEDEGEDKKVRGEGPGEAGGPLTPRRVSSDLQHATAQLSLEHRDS
Particulars: protein: recombinant; tags: N-terminal GST; dsDNA, one strand shown. Summed up:
as §1

In another assay the target is T7, ETV3L (Homo sapiens, UniProt Q6ZN32 1-361).
T7 sequence: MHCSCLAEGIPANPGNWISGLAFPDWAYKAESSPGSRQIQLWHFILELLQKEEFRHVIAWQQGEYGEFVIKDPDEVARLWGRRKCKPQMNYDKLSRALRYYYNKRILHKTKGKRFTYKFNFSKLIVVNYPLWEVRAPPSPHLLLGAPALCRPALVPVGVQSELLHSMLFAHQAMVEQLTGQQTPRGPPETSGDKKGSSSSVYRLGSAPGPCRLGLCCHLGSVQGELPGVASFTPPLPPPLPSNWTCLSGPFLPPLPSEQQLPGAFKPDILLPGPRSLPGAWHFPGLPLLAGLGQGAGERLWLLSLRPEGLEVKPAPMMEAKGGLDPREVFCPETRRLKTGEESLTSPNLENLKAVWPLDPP
Particulars: protein: recombinant; tags: N-terminal GST; dsDNA, one strand shown. In short, it runs like this:
as §1

A further assay concerns the target T8, ETS2 (Homo sapiens, UniProt P15036 1-469).
T8 sequence: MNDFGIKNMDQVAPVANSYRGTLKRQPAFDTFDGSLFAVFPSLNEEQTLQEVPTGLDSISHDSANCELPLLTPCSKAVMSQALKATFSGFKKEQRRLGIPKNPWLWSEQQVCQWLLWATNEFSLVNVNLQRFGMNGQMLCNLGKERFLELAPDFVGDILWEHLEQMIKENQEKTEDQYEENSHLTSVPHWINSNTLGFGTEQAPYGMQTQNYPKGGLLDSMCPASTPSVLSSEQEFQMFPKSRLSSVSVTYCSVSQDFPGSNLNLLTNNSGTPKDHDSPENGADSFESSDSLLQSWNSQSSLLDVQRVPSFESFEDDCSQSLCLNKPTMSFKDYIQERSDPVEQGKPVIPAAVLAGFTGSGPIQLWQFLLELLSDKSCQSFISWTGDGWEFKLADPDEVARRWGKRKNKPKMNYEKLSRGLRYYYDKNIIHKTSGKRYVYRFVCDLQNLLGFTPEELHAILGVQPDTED
Particulars: protein: recombinant; tags: N-terminal GST; dsDNA, one strand shown. In short, it runs like this:
as §1

The next assay deals with T9, SPDEF (Homo sapiens, UniProt O95238 1-335).
T9 sequence: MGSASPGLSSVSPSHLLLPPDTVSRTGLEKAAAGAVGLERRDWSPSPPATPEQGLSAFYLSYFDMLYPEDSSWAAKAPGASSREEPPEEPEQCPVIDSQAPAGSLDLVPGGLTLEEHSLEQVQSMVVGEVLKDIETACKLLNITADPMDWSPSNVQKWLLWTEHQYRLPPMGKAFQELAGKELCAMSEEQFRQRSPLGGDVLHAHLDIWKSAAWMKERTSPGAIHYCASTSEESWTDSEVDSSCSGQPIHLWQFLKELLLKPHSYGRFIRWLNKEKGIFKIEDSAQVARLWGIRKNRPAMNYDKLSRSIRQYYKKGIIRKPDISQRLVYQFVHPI
To be noted: protein: recombinant; tags: N-terminal GST; dsDNA, one strand shown. In short, it runs like this: as §1

A further assay deals with T10, ETV7 (Homo sapiens, UniProt Q9Y603 1-341).
T10 sequence: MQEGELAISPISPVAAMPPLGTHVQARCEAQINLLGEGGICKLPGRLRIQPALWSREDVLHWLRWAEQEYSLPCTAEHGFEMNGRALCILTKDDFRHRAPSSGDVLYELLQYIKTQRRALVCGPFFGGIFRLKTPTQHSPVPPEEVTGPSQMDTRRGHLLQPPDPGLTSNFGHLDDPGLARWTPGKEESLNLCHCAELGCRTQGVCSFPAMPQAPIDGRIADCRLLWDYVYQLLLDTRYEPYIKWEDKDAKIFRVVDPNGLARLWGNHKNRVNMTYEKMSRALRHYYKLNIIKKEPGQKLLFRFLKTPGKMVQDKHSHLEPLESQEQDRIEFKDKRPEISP
To be noted: protein: recombinant; tags: N-terminal GST; dsDNA, one strand shown. Summed up: as §1

For another assay, the target named is T11, ELF5 (Homo sapiens, UniProt Q9UKW6-2 1-255).
T11 sequence: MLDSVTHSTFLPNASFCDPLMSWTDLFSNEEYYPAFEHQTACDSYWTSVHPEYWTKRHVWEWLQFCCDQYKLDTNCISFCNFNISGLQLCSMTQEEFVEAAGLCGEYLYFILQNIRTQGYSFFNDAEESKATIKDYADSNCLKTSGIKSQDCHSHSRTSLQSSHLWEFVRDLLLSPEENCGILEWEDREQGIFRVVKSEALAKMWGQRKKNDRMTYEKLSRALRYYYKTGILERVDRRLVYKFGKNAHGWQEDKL
Particulars: protein: recombinant; tags: N-terminal GST; dsDNA, one strand shown. Summed up:
as §1

The target in a further assay is T12, ETV3 (Homo sapiens, UniProt P41162-2 1-143).
T12 sequence: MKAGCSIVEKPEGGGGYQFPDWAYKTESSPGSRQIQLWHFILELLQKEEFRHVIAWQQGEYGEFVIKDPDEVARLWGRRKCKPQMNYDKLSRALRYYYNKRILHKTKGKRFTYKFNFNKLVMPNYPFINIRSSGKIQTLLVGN
To be noted: protein: recombinant; tags: N-terminal GST; dsDNA, one strand shown. Summed up: as §1

A further assay addresses ETV6 (Homo sapiens, UniProt P41212 1-452). Particulars: protein: recombinant; tags: N-terminal GST; dsDNA, one strand shown. In short, it runs like this:
as §1

ETV6, sequence (P41212 whole entry): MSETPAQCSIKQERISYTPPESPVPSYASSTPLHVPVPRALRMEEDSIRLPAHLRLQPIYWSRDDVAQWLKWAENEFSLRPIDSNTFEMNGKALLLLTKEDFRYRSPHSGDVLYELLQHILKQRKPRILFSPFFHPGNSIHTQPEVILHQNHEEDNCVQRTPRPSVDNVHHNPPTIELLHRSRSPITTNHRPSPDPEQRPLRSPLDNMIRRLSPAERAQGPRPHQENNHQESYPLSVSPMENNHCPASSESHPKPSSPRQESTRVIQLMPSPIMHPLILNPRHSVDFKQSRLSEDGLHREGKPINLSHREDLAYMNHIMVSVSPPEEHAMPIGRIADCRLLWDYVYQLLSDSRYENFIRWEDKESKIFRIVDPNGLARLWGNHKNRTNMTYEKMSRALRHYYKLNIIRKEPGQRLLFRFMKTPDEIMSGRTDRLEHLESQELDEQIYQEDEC
CRX, sequence (O43186 whole entry): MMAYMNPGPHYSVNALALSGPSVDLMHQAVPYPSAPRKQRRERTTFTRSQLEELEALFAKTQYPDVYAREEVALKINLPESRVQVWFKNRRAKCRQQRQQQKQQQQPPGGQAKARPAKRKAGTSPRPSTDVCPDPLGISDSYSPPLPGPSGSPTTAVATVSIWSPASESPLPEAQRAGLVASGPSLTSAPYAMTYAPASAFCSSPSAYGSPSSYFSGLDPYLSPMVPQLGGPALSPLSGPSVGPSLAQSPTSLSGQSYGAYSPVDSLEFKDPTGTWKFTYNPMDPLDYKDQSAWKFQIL
ELF4, sequence (Q99607 whole entry): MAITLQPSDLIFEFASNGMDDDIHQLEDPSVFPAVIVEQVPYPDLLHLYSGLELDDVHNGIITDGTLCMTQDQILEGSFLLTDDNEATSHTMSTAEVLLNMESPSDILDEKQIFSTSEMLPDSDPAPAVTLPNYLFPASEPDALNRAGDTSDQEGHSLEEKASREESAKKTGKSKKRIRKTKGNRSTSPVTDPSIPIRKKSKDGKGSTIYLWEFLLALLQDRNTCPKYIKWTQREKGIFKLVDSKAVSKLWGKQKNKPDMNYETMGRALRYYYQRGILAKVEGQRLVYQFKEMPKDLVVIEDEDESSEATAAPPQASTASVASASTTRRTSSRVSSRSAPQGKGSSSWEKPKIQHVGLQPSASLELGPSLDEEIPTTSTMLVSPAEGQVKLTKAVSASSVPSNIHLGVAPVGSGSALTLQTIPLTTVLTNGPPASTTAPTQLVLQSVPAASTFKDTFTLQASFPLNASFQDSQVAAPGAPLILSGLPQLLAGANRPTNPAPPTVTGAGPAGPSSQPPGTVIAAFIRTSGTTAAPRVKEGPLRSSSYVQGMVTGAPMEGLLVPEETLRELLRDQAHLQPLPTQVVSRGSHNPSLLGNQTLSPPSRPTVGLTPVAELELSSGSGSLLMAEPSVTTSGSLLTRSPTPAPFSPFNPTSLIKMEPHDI
ETV1, sequence (P50549 whole entry): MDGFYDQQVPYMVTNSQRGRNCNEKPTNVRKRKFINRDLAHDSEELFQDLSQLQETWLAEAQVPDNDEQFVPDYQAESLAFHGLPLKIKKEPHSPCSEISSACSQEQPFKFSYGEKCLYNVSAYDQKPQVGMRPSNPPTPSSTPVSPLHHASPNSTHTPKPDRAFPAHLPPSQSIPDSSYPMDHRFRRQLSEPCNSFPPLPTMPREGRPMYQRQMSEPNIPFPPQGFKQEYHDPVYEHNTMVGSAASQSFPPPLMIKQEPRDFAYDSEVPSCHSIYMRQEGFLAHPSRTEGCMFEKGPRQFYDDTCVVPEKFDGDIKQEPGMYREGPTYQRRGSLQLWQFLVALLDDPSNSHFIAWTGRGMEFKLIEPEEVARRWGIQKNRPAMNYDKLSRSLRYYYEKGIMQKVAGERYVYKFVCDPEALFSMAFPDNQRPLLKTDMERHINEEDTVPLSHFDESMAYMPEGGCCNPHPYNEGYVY
HSF1, sequence (Q00613 whole entry): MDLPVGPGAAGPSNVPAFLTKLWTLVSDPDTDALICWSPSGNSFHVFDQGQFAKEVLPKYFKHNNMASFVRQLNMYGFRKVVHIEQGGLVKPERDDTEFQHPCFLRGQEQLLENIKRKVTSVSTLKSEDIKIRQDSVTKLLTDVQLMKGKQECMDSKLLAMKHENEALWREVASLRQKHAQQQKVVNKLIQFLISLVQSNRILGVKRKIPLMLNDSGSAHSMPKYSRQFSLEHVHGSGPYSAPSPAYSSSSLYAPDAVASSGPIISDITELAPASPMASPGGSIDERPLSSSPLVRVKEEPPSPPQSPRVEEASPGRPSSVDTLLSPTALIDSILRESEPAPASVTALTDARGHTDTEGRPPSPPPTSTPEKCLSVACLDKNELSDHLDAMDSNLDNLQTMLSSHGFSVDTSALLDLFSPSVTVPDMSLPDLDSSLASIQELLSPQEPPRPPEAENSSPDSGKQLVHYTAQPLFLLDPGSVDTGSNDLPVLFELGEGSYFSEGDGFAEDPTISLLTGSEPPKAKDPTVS
ETV5, sequence (P41161 whole entry): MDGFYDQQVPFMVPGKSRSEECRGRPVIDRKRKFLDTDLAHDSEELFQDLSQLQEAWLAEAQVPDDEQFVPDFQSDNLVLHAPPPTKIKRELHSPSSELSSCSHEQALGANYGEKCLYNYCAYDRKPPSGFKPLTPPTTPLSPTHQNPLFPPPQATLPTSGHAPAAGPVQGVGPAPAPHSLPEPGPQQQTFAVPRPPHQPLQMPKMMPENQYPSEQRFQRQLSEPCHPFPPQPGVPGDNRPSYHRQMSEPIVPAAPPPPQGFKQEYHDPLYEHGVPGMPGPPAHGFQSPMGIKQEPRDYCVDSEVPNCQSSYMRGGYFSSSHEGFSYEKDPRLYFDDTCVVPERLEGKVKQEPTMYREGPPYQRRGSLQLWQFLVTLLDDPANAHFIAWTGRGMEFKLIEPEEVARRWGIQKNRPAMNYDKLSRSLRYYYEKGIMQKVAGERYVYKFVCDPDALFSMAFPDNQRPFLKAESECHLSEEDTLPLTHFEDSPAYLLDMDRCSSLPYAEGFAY

Turning to CTACGG, the binding signal in the assay with FEV is 1.28 fold enrichment (6-mer frequency, TF over GST control); in the assay with ETV5, 1.21 fold enrichment (6-mer frequency, TF over GST control); with HSF1, 1.03 fold enrichment (6-mer frequency, TF over GST control); with SPIC it was 1.08 fold enrichment (6-mer frequency, TF over GST control); in the assay with ELF4 it was 1.22 fold enrichment (6-mer frequency, TF over GST control); with ELK4 it was 1.37 fold enrichment (6-mer frequency, TF over GST control). In addition, the binding signal is 1.29 fold enrichment (6-mer frequency, TF over GST control) with ETV2; 1.38 fold enrichment (6-mer frequency, TF over GST control) in the assay with ELF3; 1.08 fold enrichment (6-mer frequency, TF over GST control) with CRX; 1.34 fold enrichment (6-mer frequency, TF over GST control) with ETV1; 1.37 fold enrichment (6-mer frequency, TF over GST control) in the assay with ERF; 1.42 fold enrichment (6-mer frequency, TF over GST control) with ETV3L. Also, the binding signal was 1.16 fold enrichment (6-mer frequency, TF over GST control) in the assay with ETS2; 1.17 fold enrichment (6-mer frequency, TF over GST control) in the assay with SPDEF; 1.28 fold enrichment (6-mer frequency, TF over GST control) with ETV7; 1.24 fold enrichment (6-mer frequency, TF over GST control) in the assay with ELF5; 1.29 fold enrichment (6-mer frequency, TF over GST control) with ETV3; 1.19 fold enrichment (6-mer frequency, TF over GST control) with ETV6.

(Values after PMC7862700, “An all-to-all approach to the identification of sequence-specific readers for epigenetic DNA modifications on cytosine”.)
